Measurements published in PubChem BioAssay (NCATS).
Inconclusive results are not listed. A call without a number means that no potency is given here. Calls of active or inactive are those of the source. Unless noted, calls follow the shape of the dose curve; as a rule, active = well fitted inhibition curve with a large enough effect; inconclusive = small, poorly fitted or top-dose-only effect; inactive = flat fitted curve, though single readings scatter.

Legend:
[1] = S16 Schwann cell PMP22 intronic element beta-lactamase assay (AID 624044; calls by dose curve; also: nearly all actives have a fitted effect of over 15% in size); conditions: S16 rat Schwann cells, PMP22 element beta-lactamase FRET, 24 h; ratio activity, negative = inhibition: at 38.3 µM (top of the series)
Procedure, shortened: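 Rat S16 Schwann cells with beta-Lac driven by a PMP22 intronic element, compound-treated 24 h at 37 °C. LiveBLAzer FRET B/G read: 460 nm normalized to potassium clavulanate vs DMSO; 535 nm FRET as viability; concentration-effect curves classified.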

[2] = tested on: 3D7; test: qHTS profiling for inhibitors of Plasmodium falciparum proliferation (AID 504749); also: nearly all actives have a fitted effect of over 60% in size; also: potency is read from the fitted curve at half-maximal effect; conditions: P. falciparum in erythrocytes, SYBR Green DNA, 72 h; series mostly up to 28.7 µM
Procedure, shortened: (§1)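 Three-day growth assay of blood-stage parasites in erythrocytes (0.3% parasitemia, 2.5% hematocrit) at 37 C, 5% CO2, quantified by SYBR Green DNA staining after overnight detergent lysis.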

[3] = tested on: CP185; test: as above; conditions: P. falciparum in erythrocytes, SYBR Green DNA, 72 h; series mostly up to 28.7 µM
Procedure, shortened: as §1

[4] = tested on: CP203; test: as above; conditions: P. falciparum in erythrocytes, SYBR Green DNA, 72 h; series mostly up to 28.7 µM
Procedure, shortened: as §1

[5] = tested on: CP211; test: as above; conditions: P. falciparum in erythrocytes, SYBR Green DNA, 72 h; series mostly up to 28.7 µM
Procedure, shortened: as §1

[6] = tested on: CP217; test: as above; conditions: P. falciparum in erythrocytes, SYBR Green DNA, 72 h; series mostly up to 28.7 µM
Procedure, shortened: as §1

[7] = tested on: CP250; test: as above; conditions: P. falciparum in erythrocytes, SYBR Green DNA, 72 h; series mostly up to 28.7 µM
Procedure, shortened: as §1

[8] = tested on: CP252; test: as above; conditions: P. falciparum in erythrocytes, SYBR Green DNA, 72 h; series mostly up to 28.7 µM
Procedure, shortened: as §1

[9] = tested on: CP256; test: as above; conditions: P. falciparum in erythrocytes, SYBR Green DNA, 72 h; series mostly up to 28.7 µM
Procedure, shortened: as §1

[10] = tested on: CP262; test: as above; conditions: P. falciparum in erythrocytes, SYBR Green DNA, 72 h; series mostly up to 28.7 µM
Procedure, shortened: as §1

[11] = tested on: CP265; test: as above; conditions: P. falciparum in erythrocytes, SYBR Green DNA, 72 h; series mostly up to 28.7 µM
Procedure, shortened: as §1

[12] = tested on: CP291; test: as above; conditions: P. falciparum in erythrocytes, SYBR Green DNA, 72 h; series mostly up to 28.7 µM
Procedure, shortened: as §1

[13] = tested on: CP305; test: as above; conditions: P. falciparum in erythrocytes, SYBR Green DNA, 72 h; series mostly up to 28.7 µM
Procedure, shortened: as §1

[14] = tested on: CP315; test: as above; conditions: P. falciparum in erythrocytes, SYBR Green DNA, 72 h; series mostly up to 28.7 µM
Procedure, shortened: as §1

[15] = tested on: CP335; test: as above; conditions: P. falciparum in erythrocytes, SYBR Green DNA, 72 h; series mostly up to 28.7 µM
Procedure, shortened: as §1

[16] = tested on: DIV30; test: as above; conditions: P. falciparum in erythrocytes, SYBR Green DNA, 72 h; series mostly up to 28.7 µM
Procedure, shortened: as §1

[17] = tested on: ECU; test: as above; conditions: P. falciparum in erythrocytes, SYBR Green DNA, 72 h; series mostly up to 28.7 µM
Procedure, shortened: as §1

[18] = tested on: HB3; test: as above; conditions: P. falciparum in erythrocytes, SYBR Green DNA, 72 h; series mostly up to 28.7 µM
Procedure, shortened: as §1

[19] = tested on: N140; test: as above; conditions: P. falciparum in erythrocytes, SYBR Green DNA, 72 h; series mostly up to 28.7 µM
Procedure, shortened: as §1

[20] = tested on: TAB113; test: as above; conditions: P. falciparum in erythrocytes, SYBR Green DNA, 72 h; series mostly up to 28.7 µM
Procedure, shortened: as §1

Compound	Potency [1]	Potency [2]	Potency [3]	Potency [4]	Potency [5]	Potency [6]	Potency [7]	Potency [8]	Potency [9]	Potency [10]	Potency [11]	Potency [12]	Potency [13]	Potency [14]	Potency [15]	Potency [16]	Potency [17]	Potency [18]	Potency [19]	Potency [20]
COC(=O)C1C(OC(=O)c2ccccc2)CC2CCC1N2C (stereo not drawn)	inactive	inactive	inactive	inactive	inactive	inactive	inactive	inactive	inactive	inactive	inactive	inactive	inactive	inactive	inactive	inactive	inactive	inactive	inactive	inactive
C=C1CC2C(CC[C@]3(C)C(=O)CCC23)[C@]2(C)C=CC(=O)C=C12 (stereo partly drawn)	–	inactive	inactive	inactive	inactive	inactive	inactive	inactive	inactive	inactive	inactive	inactive	inactive	inactive	–	inactive	inactive	inactive	inactive	inactive
C[C@@H](N)[C@@H](O)c1ccc(O)c(O)c1	inactive	inactive	inactive	inactive	inactive	inactive	inactive	inactive	inactive	inactive	inactive	inactive	inactive	inactive	inactive	inactive	inactive	inactive	inactive	inactive
O=C1CC2OCC=C3CN4CC[C@]56c7ccccc7N1C5C2[C@H]3C[C@H]46 (stereo partly drawn)	inactive	inactive	–	–	–	–	–	–	8.91 µM (active)	–	–	–	–	–	5.36 µM (active)	–	–	inactive	–	–
Cc1ccc2c(c1)[C@@H]1CN(C)CC[C@H]1N2	inactive	inactive	inactive	inactive	inactive	inactive	inactive	inactive	inactive	inactive	inactive	inactive	inactive	inactive	inactive	–	inactive	inactive	inactive	inactive
CC(C)=CC1C(C(=O)OCc2coc(Cc3ccccc3)c2)C1(C)C (stereo not drawn)	–	inactive	inactive	inactive	inactive	inactive	inactive	inactive	–	inactive	–	inactive	inactive	inactive	inactive	inactive	inactive	inactive	inactive	–
CC(=O)Oc1ccc2c3c1OC1[C@@H](OC(C)=O)C=C[C@H]4[C@H](C2)N(C)CC[C@]314 (stereo partly drawn)	inactive	inactive	inactive	inactive	inactive	inactive	inactive	inactive	inactive	inactive	inactive	inactive	inactive	inactive	inactive	inactive	inactive	inactive	inactive	inactive
CC(Cc1ccccc1)N(C)C (stereo not drawn)	inactive	inactive	inactive	inactive	inactive	inactive	inactive	inactive	inactive	–	inactive	inactive	inactive	inactive	inactive	inactive	inactive	inactive	inactive	inactive
C#C[C@]1(O)CC[C@H]2[C@@H]3CCC4=CC(=O)CCC4(C)[C@H]3CCC21C (stereo partly drawn)	inactive	inactive	inactive	inactive	inactive	inactive	inactive	inactive	inactive	inactive	inactive	inactive	inactive	inactive	inactive	inactive	inactive	inactive	inactive	inactive
C=CC[C@]1(O)CCC2C3CCC4=CCCCC4C3CCC21C (stereo partly drawn)	inactive	inactive	inactive	inactive	inactive	inactive	inactive	inactive	inactive	inactive	inactive	inactive	inactive	inactive	inactive	inactive	inactive	–	inactive	inactive
CC(=O)O[C@H]1C[C@H](O[C@H]2[C@@H](O)CC(O[C@H]3[C@@H](O)C[C@H](O[C@H]4CC[C@@]5(C)[C@H](CC[C@@H]6[C@@H]5CC[C@]5(C)[C@@H](C7=CC(=O)OC7)CC[C@]65O)C4)O[C@@H]3C)O[C@@H]2C)O[C@H](C)[C@H]1O[C@@H]1O[C@H](CO)[C@@H](O)[C@H](O)[C@H]1O (stereo partly drawn)	inactive	–	inactive	–	inactive	inactive	inactive	inactive	inactive	inactive	inactive	inactive	inactive	inactive	inactive	inactive	inactive	inactive	inactive	inactive
Nc1nc(O)c(-c2ccccc2)o1	inactive	inactive	inactive	inactive	inactive	inactive	inactive	inactive	inactive	inactive	inactive	inactive	inactive	inactive	inactive	inactive	inactive	inactive	inactive	–
